The values that follow come from ChEMBL document CHEMBL3988442, “University of Dundee, Small-Polar-MMV Screening Library” (2021).

Among all 48,000 compounds or so, about 13,000 (27%) showed an effect of 50% or more. The list shows a part of the results.

The test relates to Wolbachia pipientis. The experiment in a line: Anti-Wolbachia Cell-Based Screen. The test is classed as functional. Also on record: scale not given: in the data most compounds retested in dose-response had high values. Particulars: 5 µM.
For the compound `O=C(NC[C@H]1Cn2c(-c3ccccc3)cnc2CO1)C1CC1`, the “Percent Effect” value was determined as -24.2%.
Turning to `COc1cccc(-c2cc(NCc3nccn3C)n(C)n2)c1`, the “Percent Effect” value is reported as -16.42%.
Under `COc1cc(CNCc2ccc(C(C)O)cc2)cc2c1OCO2` (centres undefined) stands 0.7709%.
Regarding `Cn1ccnc1-c1noc(NCc2ccc(Cl)cc2)n1`, the “Percent Effect” value is reported as 9.491%.
Take `Cn1cccc1-c1cc(C(=O)NCCCc2csc(N)n2)[nH]n1`: the “Percent Effect” value was found to be -5.944%.
Under `Nc1nc(C2CCN(C(=O)c3cncs3)CC2)cs1` stands -2.594%; under `c1coc(CN2CCc3onc(Cn4ccnc4)c3C2)c1`, -8.337%.
Regarding `NC(=O)CCn1ccc(NC(=O)c2ccc(Br)o2)n1`, the “Percent Effect” value is -16.68%.
As for `Cc1cc(CNC(=O)Cc2cccs2)ccc1S(C)(=O)=O`, the “Percent Effect” value was -11.25%.
Consider `CCCN(CC)C(=O)c1ncn2c1CN(C)S(=O)(=O)c1ccccc1-2`, for which the “Percent Effect” value is listed as 93.03%.
`CNc1cc(C)nc(-c2cc(NCCO)nc3[nH]ccc23)n1`: the “Percent Effect” value was 88.51%.
Under `O=C(Nc1ccnc(OC2CCOC2)c1)C1CCC1` (centres undefined) stands -17.8%; under `O=C(NCCNc1ncccn1)NCCc1c(F)cccc1F`, 4.613%; under `COc1ccc(Cc2ncc3c(n2)CN(C(=O)CO)C3)cc1`, -17.5%.
For `Cc1nnc2n1CC(CNCc1nc(-c3cccs3)no1)CC2` (centres undefined) the value was -7.356%.
Under `Cc1sc(-n2cnnn2)c(C(=O)NC(C)C)c1C` stands 78.35%.
As for `CCc1sc(-c2nnc(CNC(C)Cn3cccn3)o2)cc1C` (centres undefined), the “Percent Effect” value was -4.192%.
For `Cn1ccnc1CN1CCC(CNS(=O)(=O)c2cccnc2)C1` (centres undefined) the value was 2.394%; for `Cc1cn[nH]c1C1CCCCN1C(=O)CCN1CCCCCC1` (centres undefined), -3.23%; for `COc1ccc(CN(C)c2ncc(S(N)(=O)=O)s2)c(OC)c1`, -0.4358%.
Under `COCC(=O)NCc1cccnc1-n1cnc2ccccc21` stands 13.4%.
Under `CCn1cnnc1CCNc1nc(C)cc(C)c1C#N` stands 126.1%; under `CC(=O)N1CCC(Oc2ccc(Cl)cc2C(=O)N2CCCO2)CC1`, 5.175%; under `Cc1ccnn1CCC(=O)N1CCN(C2CCc3ccccc3C2)CC1` (centres undefined), -3.022%.
For the compound `O=C(c1cnccn1)N1CCCC(Cn2cc(C3CCCC3)nn2)C1` (centres undefined), the “Percent Effect” value is -14.19%.
Under `CC(C)OCCC(=O)Nc1ncn(CC(=O)N2CCCCCC2)n1` stands -17.71%; under `Cc1ccc2c(c1)OC(C)CN2C(=O)CCc1cscn1` (centres undefined), -1.954%.
As to `COCCN(C)C[C@@H]1CN(C(=O)c2ccoc2)C[C@@H]1CO`, the “Percent Effect” value is -5.57%.
Under `Fc1ccc(CCC2CCCN(Cc3c[nH]cn3)C2)c(F)c1` (centres undefined) stands -3.071%; under `O=C(NCCn1ccnc1)c1cc(Br)c[nH]1`, -7.332%.
For `CC(C)Oc1cc(N2CCC3(CC2)[C@H](O)C[C@@H]3O)nc(N)n1` the value was 12.72%; for `CN(C(=O)COCc1ccccc1)C1CCN(CC2CCOC2)CC1` (centres undefined), -14.42%.
For `Cc1ccsc1C(=O)N1CCCC(c2[nH]ncc2S(C)(=O)=O)C1` (centres undefined) the value was 116.3%; for `CCC(=O)N1CCC(O)(c2ncc(OC)nc2OC)CC1`, -0.9107%; for `O=C(O)CC1COCCN1C(=O)C1(c2ccc(Cl)cc2)CCC1` (centres undefined), 14.34%.
As to `Cc1cc(OCC(=O)NS(=O)(=O)c2c(C)noc2C)ccc1Cl`, the “Percent Effect” value is given as -5.411%.
For `CCNc1cc2c(nn1)CCN(C(=O)Cc1noc3ccccc13)C2` the value was 2.376%; for `COc1ccc(OCCN(C)CCCn2cnc3c(N)ncnc32)cc1`, 102.2%; for `O=C(NC1CCN(C(=O)C2CCCCC2)C1)c1ccncc1Cl` (centres undefined), 79.99%.
Under `CSC(C)C(=O)N1CCC(Oc2cc(C)ccc2F)(C(=O)O)CC1` (centres undefined) stands -19.74%.
Take `CC(C)Oc1ccc(C(=O)N2CCCSCC2CN(C)C)cc1` (centres undefined): the “Percent Effect” value was 112.1%.
Under `CNC(=O)c1cccc(CN2CCC(N(C)Cc3ncc(C)o3)C2)c1` (centres undefined) stands 18.32%; under `CN(C)[C@@H]1CCN(C(=O)C2CCOCC2)[C@H]1Cc1ccncc1.O=C(O)C(F)(F)F.O=C(O)C(F)(F)F`, -5.936%; under `Cc1ccnn1CCC(=O)N1CCCC[C@@]2(C)[C@@H]1CCC(=O)N2C`, 76.68%.
For `Cc1cnc2n(c1=O)C(CC(=O)NCc1cc(-c3cccs3)on1)CS2` (centres undefined) the value was -18.75%; for `Cc1cnn(CCNCc2nc(-c3ccsc3)oc2C)c1`, -10.22%.
For `Clc1ccccc1-c1nnc(CN2CCCC2Cn2cncn2)o1` (centres undefined) the value was 104.1%; for `Cc1nc(CCN)cc(N2CCC(O)(c3ccc(Cl)cc3)CC2)n1`, -10.13%.
With `COC(=O)CC1CCN(C(=O)c2ccc(-n3nnnc3C)cc2)CC1`, the “Percent Effect” value stood at 129.7%.
For `Cc1c(CCC(=O)N2CCCC2c2ccnc(N(C)C)c2)cnn1C` (centres undefined) the value was 100.7%; for `Cn1ccc(C(=O)N2CCC3(CC2)CC(Nc2cnccn2)CO3)n1` (centres undefined), 103.2%.
As for `Cn1c(Cn2ccnc2)nnc1C1CCN(C(=O)C2(C)CC2)CC1`, the “Percent Effect” value amounted to 6.343%.
For `CC(=O)Nc1ccc(CCC2(NC(=O)C3CC3)CCCCC2)cn1` the value was 53.79%.
For `N#Cc1cccc(N2CCCC(CO)(CCOc3ccccc3)C2)n1` (centres undefined) the value was -9.375%.
